Measurements from the supplement of paper PMC7411640.
Where a name gives a salt, the structure may show the parent alone.

Tested on: MDA-MB-468
Test: phospho-S6 immunofluorescence (DAPI-normalised), per-plate z-score; higher = higher phospho-S6 signal (less pathway suppression)
Details: 24 h
Description: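 GPCR-targeted compound library (MedChemExpress HY-L006) tested on MDA-MB-468 PTEN-null TNBC cells in 384-well plates at 0.1, 1 or 10 uM, combined with vehicle, GDC0941 450 nM or lapatinib 1 uM, for 24 h. Phospho-S6 (S240/244) immunofluorescence normalised to DAPI and expressed as a per-plate z-score; values are the mean of biological triplicates.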

Compound | phospho-S6 immunofluorescence (z-score) (co-treatment: GDC0941 450 nM) | phospho-S6 immunofluorescence (z-score) (co-treatment: lapatinib 1 uM) | phospho-S6 immunofluorescence (z-score) (co-treatment: vehicle)
Cc1cccc(C)c1NC1=NCCCS1 [Xylazine (hydrochloride)] (compound 10 µM) | 0.73 | 0.79 | 0.89
CN1[C@@H]2CC(O)C[C@H]1[C@@H]1O[C@@H]12 (some centres undefined) [Scopine (hydrochloride)] (compound 10 µM) | 1.05 | 0.28 | -1.09
O=C1Nc2ccccc2C2(CCN(CCc3ccc(C(F)(F)F)cc3)CC2)O1 (compound 10 µM) | -3.3 | -4.41 | -4.38
CO[C@]12C[C@@H](COC(=O)c3cncc(Br)c3)CN(C)[C@@H]1Cc1cn(C)c3cccc2c13 [Nicergoline] (compound 10 µM) | 0.57 | -0.56 | -0.38
C[N+]1(C)CCCC(OC(=O)C(O)(c2ccccc2)c2ccccc2)C1 (centres undefined) [Mepenzolate (Bromide)] (compound 10 µM) | -0.25 | -0.12 | -0.02
Cc1c(C(=O)c2cccc3ccccc23)c2cccc3c2n1[C@H](CN1CCOCC1)CO3 [WIN 55,212-2 (Mesylate)] (compound 10 µM) | -2.24 | -0.84 | -3.25
CN1[C@@H]2CC[C@H]1C[C@@H](OC(=O)[C@H](CO)c1ccccc1)C2 [L-Hyoscyamine] (compound 10 µM) | 0.17 | 0.67 | 0.91
N[C@]1(C(=O)O)CC[C@H](C(=O)O)C1 [trans-ACPD] (compound 10 µM) | 0.3 | 0.1 | -0.68
O=C(O[C@H]1C[N+]2(CCCOc3ccccc3)CCC1CC2)C(O)(c1cccs1)c1cccs1 [Aclidinium (Bromide)] (compound 10 µM) | 0.75 | 1.09 | -0.87
O=Cc1cn(Cc2ccc(Cl)cc2)c2ccccc12 [Oncrasin-1] (compound 10 µM) | -3.49 | -7.38 | -9.12
C[C@@H]1CN(Cc2ccc(F)cc2)CCN1C(=O)COc1ccc(Cl)cc1NC(N)=O (compound 10 µM) | -3.5 | -6.96 | -8.26
N#Cc1c(Oc2cccc(OS(=O)(=O)CCCC(F)(F)F)c2)cccc1C(F)(F)F (compound 10 µM) | -3.05 | -2.85 | -5.42
O=C(O[C@H]1C[C@H]2CC[C@@H](C1)[N+]21CCCC1)C(O)(c1ccccc1)c1ccccc1 [Trospium (chloride)] (compound 10 µM) | -0.76 | 0.26 | -1.07
